From PubChem BioAssay (NCI)
“And” between values parts separate entries of the source, which are not always exact repeats. Equal values may be shown once. The panel holds about 83,000 compounds, 20% with a hit somewhere; the sample as a whole holds those more often.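 96-well plates, one dose, 48 hours. Percent growth reported; active if below 10.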 The source made the active and inactive calls.

Tests used:
Assay in all cases: NCI-60 one-dose screen, 48 h (100 = growth as untreated, 0 = no growth, -100 = all killed)
Conditions in all cases: 10 µM unless noted
UACC-62 melanoma = test system: UACC-62 melanoma
DU-145 prostate = test system: DU-145 prostate
MALME-3M melanoma = test system: MALME-3M melanoma
MDA-MB-231 breast = test system: MDA-MB-231 breast
RXF 393 renal = test system: RXF 393 renal
SF-268 CNS = test system: SF-268 CNS
SF-295 CNS = test system: SF-295 CNS
SF-539 CNS = test system: SF-539 CNS
UACC-257 melanoma = test system: UACC-257 melanoma
M14 melanoma = test system: M14 melanoma
HCT-15 colon = test system: HCT-15 colon
SNB-75 CNS = test system: SNB-75 CNS
SNB-19 CNS = test system: SNB-19 CNS
U251 CNS = test system: U251 CNS
PC-3 prostate = test system: PC-3 prostate
SK-MEL-5 melanoma = test system: SK-MEL-5 melanoma
LOX IMVI melanoma = test system: LOX IMVI melanoma
SK-MEL-28 melanoma = test system: SK-MEL-28 melanoma
K-562 leukemia = test system: K-562 leukemia
HT29 colon = test system: HT29 colon

Cc1ccc(/C=N/Nc2nc3ccccc3s2)s1
growth (UACC-62 melanoma): 45% [100 µM] (inactive) and 40.5% [100 µM] (inactive)

CC1=NN(c2ccccc2)C(=O)C1C(=O)c1ccccc1 (stereo not given)
growth (DU-145 prostate): 103% (inactive) | growth (MALME-3M melanoma): 97.6% (inactive) | growth (MDA-MB-231 breast): 97.1% (inactive) | growth (RXF 393 renal): 140% (inactive) | growth (SF-268 CNS): 95.4% (inactive) | growth (SF-295 CNS): 97.7% (inactive) | growth (SF-539 CNS): 116% (inactive) | growth (UACC-257 melanoma): 94.3% (inactive) | growth (M14 melanoma): 104% (inactive) | growth (HCT-15 colon): 108% (inactive) | growth (SNB-75 CNS): 103% (inactive) | growth (SNB-19 CNS): 95.1% (inactive) | growth (U251 CNS): 94.4% (inactive) | growth (PC-3 prostate): 87.9% (inactive) | growth (SK-MEL-5 melanoma): 99.1% (inactive) | growth (UACC-62 melanoma): 99.2% (inactive) | growth (LOX IMVI melanoma): 96.9% (inactive) | growth (SK-MEL-28 melanoma): 101% (inactive)

COc1ccc2ccccc2c1/C=N/N1CCCCC1
growth (DU-145 prostate): 108% (inactive) | growth (K-562 leukemia): 91.5% (inactive) | growth (MDA-MB-231 breast): 99.4% (inactive) | growth (RXF 393 renal): 100% (inactive) | growth (SF-295 CNS): 96.4% (inactive) | growth (SF-539 CNS): 89.5% (inactive) | growth (UACC-257 melanoma): 99.7% (inactive) | growth (M14 melanoma): 108% (inactive) | growth (HCT-15 colon): 99.4% (inactive) | growth (HT29 colon): 101% (inactive) | growth (SNB-19 CNS): 88.1% (inactive) | growth (U251 CNS): 97.8% (inactive) | growth (PC-3 prostate): 95.9% (inactive) | growth (SK-MEL-5 melanoma): 98.3% (inactive) | growth (UACC-62 melanoma): 89.1% (inactive) | growth (LOX IMVI melanoma): 93% (inactive) | growth (SK-MEL-28 melanoma): 96.5% (inactive)

COc1ccc(/C=c2\[nH]c3nc(=O)c(N4CCOCC4)c(N)n3c2=O)cc1
growth (UACC-62 melanoma): 67.5% [100 µM] (inactive) and 26% [100 µM] (inactive)

CC1=C2NCN(C)N=C2C(C#N)(C#N)C1(C#N)C#N
growth (UACC-62 melanoma): -78.8% [100 µM] (active) and -94.8% [100 µM] (active)

O=C(O)c1cc(C(=O)O)cc([N+](=O)[O-])c1
growth (DU-145 prostate): 116% (inactive) | growth (MALME-3M melanoma): 95.2% (inactive) | growth (MDA-MB-231 breast): 105% (inactive) | growth (RXF 393 renal): 123% (inactive) | growth (SF-268 CNS): 111% (inactive) | growth (SF-295 CNS): 93.4% (inactive) | growth (SF-539 CNS): 100% (inactive) | growth (UACC-257 melanoma): 103% (inactive) | growth (M14 melanoma): 99.8% (inactive) | growth (HCT-15 colon): 104% (inactive) | growth (HT29 colon): 105% (inactive) | growth (SNB-19 CNS): 106% (inactive) | growth (U251 CNS): 100% (inactive) | growth (PC-3 prostate): 96.4% (inactive) | growth (SK-MEL-5 melanoma): 104% (inactive) | growth (UACC-62 melanoma): 105% (inactive) | growth (LOX IMVI melanoma): 97.4% (inactive) | growth (SK-MEL-28 melanoma): 118% (inactive)

COc1cc2c(cc1-c1coc3cc(O)ccc3c1=O)OCO2
growth (UACC-62 melanoma): 58.8% [100 µM] (inactive) and 55% [100 µM] (inactive)

CC1=C(/C=C/C(C)=C/C=C/C(C)=C/C(=O)Nc2ccc(O)cc2)C(C)(C)CCC1
growth (DU-145 prostate): 68.4% (inactive) | growth (MALME-3M melanoma): 76.1% (inactive) | growth (MDA-MB-231 breast): 54.5% (inactive) | growth (RXF 393 renal): 60.8% (inactive) | growth (SF-268 CNS): 60.8% (inactive) | growth (SF-295 CNS): 4.64% (active) | growth (SF-539 CNS): -32.7% (active) | growth (UACC-257 melanoma): 76.7% (inactive) | growth (M14 melanoma): 53.5% (inactive) | growth (HCT-15 colon): 57% (inactive) | growth (HT29 colon): 34.6% (inactive) | growth (SNB-75 CNS): 57.6% (inactive) | growth (U251 CNS): 66.8% (inactive) | growth (PC-3 prostate): 52.2% (inactive) | growth (SK-MEL-5 melanoma): 43.9% (inactive) | growth (UACC-62 melanoma): 22% (inactive) | growth (LOX IMVI melanoma): 2.64% (active) | growth (SK-MEL-28 melanoma): 61.7% (inactive)

O=C=NC(c1ccccc1)(c1ccccc1)c1ccccc1
growth (DU-145 prostate): 106% (inactive) | growth (MALME-3M melanoma): 95.2% (inactive) | growth (MDA-MB-231 breast): 97.5% (inactive) | growth (RXF 393 renal): 129% (inactive) | growth (SF-268 CNS): 104% (inactive) | growth (SF-295 CNS): 98% (inactive) | growth (SF-539 CNS): 110% (inactive) | growth (UACC-257 melanoma): 107% (inactive) | growth (M14 melanoma): 101% (inactive) | growth (HCT-15 colon): 102% (inactive) | growth (HT29 colon): 99.9% (inactive) | growth (SNB-75 CNS): 84.7% (inactive) | growth (SNB-19 CNS): 107% (inactive) | growth (U251 CNS): 99.4% (inactive) | growth (PC-3 prostate): 102% (inactive) | growth (SK-MEL-5 melanoma): 114% (inactive) | growth (UACC-62 melanoma): 101% (inactive) | growth (LOX IMVI melanoma): 102% (inactive) | growth (SK-MEL-28 melanoma): 114% (inactive)

OCc1ccccn1
growth (DU-145 prostate): 100% (inactive) | growth (MALME-3M melanoma): 115% (inactive) | growth (MDA-MB-231 breast): 114% (inactive) | growth (RXF 393 renal): 111% (inactive) | growth (SF-268 CNS): 107% (inactive) | growth (SF-295 CNS): 94.7% (inactive) | growth (SF-539 CNS): 104% (inactive) | growth (UACC-257 melanoma): 104% (inactive) | growth (M14 melanoma): 108% (inactive) | growth (HCT-15 colon): 109% (inactive) | growth (SNB-75 CNS): 74.5% (inactive) | growth (U251 CNS): 102% (inactive) | growth (PC-3 prostate): 97.8% (inactive) | growth (SK-MEL-5 melanoma): 99.8% (inactive) | growth (UACC-62 melanoma): 103% (inactive) | growth (LOX IMVI melanoma): 102% (inactive) | growth (SK-MEL-28 melanoma): 112% (inactive)

Nc1ccn(C2OC(CO)C(O)C2O)c(=O)n1 (stereo not given)
growth (DU-145 prostate): 24% (inactive) and 12.2% (inactive) and 114% (inactive) | growth (MDA-MB-231 breast): 110% (inactive) [middle of 4 runs] | growth (RXF 393 renal): 90.6% (inactive) and 33.4% (inactive) and 134% (inactive) | growth (SF-268 CNS): 35.8% (inactive) and 41.2% (inactive) and 104% (inactive) | growth (SK-MEL-28 melanoma): 58.1% (inactive) and 105% (inactive) and 110% (inactive)

Cc1ccc(C)c(NC(=O)/C(=N\N)C(c2cnc3ccc([N+](=O)[O-])cc3n2)[N+](=O)[O-])c1 (stereo not given)
growth (UACC-62 melanoma): 46.3% [100 µM] (inactive) and 15.7% [100 µM] (inactive)

CC1(C)S[C@H](CN)N[C@H]1C(=O)OC(c1ccccc1)c1ccccc1
growth (UACC-62 melanoma): 34.2% [100 µM] (inactive) and -100% [100 µM] (active)

CCn1c2c(c3ccccc3c1=O)C(=O)c1ccccc1-2
growth (UACC-62 melanoma): 62.3% [100 µM] (inactive) and 2.6% [100 µM] (active)

c1ccc(N(c2ccccc2)c2ccccc2)cc1
growth (DU-145 prostate): 113% (inactive) | growth (MALME-3M melanoma): 93.8% (inactive) | growth (MDA-MB-231 breast): 120% (inactive) | growth (RXF 393 renal): 122% (inactive) | growth (SF-268 CNS): 106% (inactive) | growth (SF-295 CNS): 92% (inactive) | growth (SF-539 CNS): 104% (inactive) | growth (UACC-257 melanoma): 104% (inactive) | growth (M14 melanoma): 100% (inactive) | growth (HCT-15 colon): 99.8% (inactive) | growth (HT29 colon): 97% (inactive) | growth (SNB-19 CNS): 102% (inactive) | growth (U251 CNS): 102% (inactive) | growth (PC-3 prostate): 101% (inactive) | growth (SK-MEL-5 melanoma): 113% (inactive) | growth (UACC-62 melanoma): 104% (inactive) | growth (LOX IMVI melanoma): 94.5% (inactive) | growth (SK-MEL-28 melanoma): 117% (inactive)

O=C(O)CSCc1nc2ccccc2[nH]1
growth (DU-145 prostate): 111% (inactive) | growth (MALME-3M melanoma): 127% (inactive) | growth (MDA-MB-231 breast): 98.4% (inactive) | growth (RXF 393 renal): 112% (inactive) | growth (SF-268 CNS): 99.2% (inactive) | growth (SF-295 CNS): 112% (inactive) | growth (SF-539 CNS): 103% (inactive) | growth (UACC-257 melanoma): 111% (inactive) | growth (M14 melanoma): 97.4% (inactive) | growth (HCT-15 colon): 112% (inactive) | growth (HT29 colon): 103% (inactive) | growth (SNB-75 CNS): 88.7% (inactive) | growth (SNB-19 CNS): 97.4% (inactive) | growth (U251 CNS): 109% (inactive) | growth (PC-3 prostate): 95.5% (inactive) | growth (SK-MEL-5 melanoma): 108% (inactive) | growth (UACC-62 melanoma): 93.9% (inactive) | growth (SK-MEL-28 melanoma): 105% (inactive)
